The source of these data is PubChem BioAssay AID588690 (Broad Institute, 2011).

The whole screen tested about 2,400 compounds, of which fewer than 10 were called active. Not shown: some 1% with an inconclusive outcome. Not all results are given here. A number with no mark means an inactive call.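 How the source made its calls: active means highest replicate activation at or above 34% and every replicate reaching that threshold; inconclusive means meets only one of the two criteria; inactive means meets neither criterion.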

For the assay, the target named is Protein FosB (Mus musculus) (UniProt P13346). Kind of assay: activators of mouse delta FosB DNA binding, confirmation, biochemical, fluorescence polarization, TAMRA-CDK5 oligo, cherry-picked samples (AID 588690).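 Further: higher polarization means more probe DNA bound by delta FosB.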 As to conditions: purified delta FosB, at 24.9 µM, hits give high values, normalised: neutral wells 0, positive control 100.
Sequence of Protein FosB (Mus musculus) (P13346 whole entry, looked up): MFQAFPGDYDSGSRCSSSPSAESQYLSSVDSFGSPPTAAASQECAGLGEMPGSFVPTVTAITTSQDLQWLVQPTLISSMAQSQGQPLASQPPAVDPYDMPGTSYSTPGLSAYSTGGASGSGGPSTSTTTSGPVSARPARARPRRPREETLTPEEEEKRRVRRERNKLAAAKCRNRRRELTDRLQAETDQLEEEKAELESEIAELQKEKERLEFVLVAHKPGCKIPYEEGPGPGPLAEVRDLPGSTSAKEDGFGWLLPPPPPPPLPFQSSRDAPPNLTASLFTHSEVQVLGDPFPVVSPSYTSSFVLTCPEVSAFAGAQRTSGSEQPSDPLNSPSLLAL
In the case of `O=C(Nc1ccc(Br)cc1)c1cc(S(=O)(=O)Nc2ccccn2)ccc1Cl`, the activation was 0.723%.
On to `COc1cccc(CNC(=O)c2nnn(CC(=O)Nc3cc(Cl)ccc3C)c2N)c1`, for which the activation is 5.89%.
Regarding `Cc1ccc2nc(-c3ccccn3)cc(C(=O)Nc3ccc4c(c3)OCO4)c2c1`, the activation is 5.01%.
The same measure for `CN(C)CC(O)COc1ccc(C(C)(C)c2ccc(OCC(O)CN(C)C)cc2)cc1` (stereo not drawn): 3.1%; for `O=C(Cn1cc(-c2nnnn2-c2ccc(Cl)cc2)c(=O)c2ccccc21)c1ccccc1`: 0.385%.
Next, `CCn1c(=O)c2cc(C(=O)Nc3cccc(C(C)=O)c3)sc2c2ccccc21`: 8.7%; `CC(=O)Nc1ccc(C(=O)CSc2nnc(Cc3ccccc3)o2)cc1`: 1.84%.
Next, `O=C(N/N=C/c1cccc(O)c1)c1cc2c(ccc3ccccc32)o1`: -5.62%; `CC(=O)c1ccc(NC(=O)C2CC(=O)Nc3nc4ccccc4n32)cc1` (stereo not drawn): -4.9%; `CCCCn1c(N)c(N(CCC(C)C)C(=O)COC(=O)c2ccc(CC)cc2)c(=O)[nH]c1=O`: 0.0735%.
`Cc1sc2nc(CSCC(=O)Nc3c(Cl)cccc3Cl)[nH]c(=O)c2c1C`: the activation was -0.487%.
Consider `COc1cccc(NC(=O)Cn2c3ccc(F)cc3c3nc4n(c(=O)c32)CCS4)c1`, for which the activation is -5.72%.
The same measure for `COc1ccc(-c2cc3n(n2)CCc2nc4ccccc4n2-3)cc1`: 6.36%; for `O=C(COC(=O)c1ccc(S(=O)(=O)N2CCc3ccccc3C2)cc1)NC(=O)NCc1ccco1`: -0.464%; for `O=c1c2ccccc2oc2nc(C3CCCCC3)n(Cc3ccco3)c(=O)c12`: -1.5%.
With `Cc1ccc2nc(NC(=O)C3CCN(S(=O)(=O)c4ccc5c(c4)oc(=O)n5C)CC3)sc2c1`, the activation was -11.8%.
With `COC(=O)c1sc2ncccc2c1OCc1ccc(Cl)cc1Cl`, the activation is -1.37%.
`O=C(N/N=C/c1ccco1)c1ccc(NC(=O)C2CC2)cc1`: the activation is -0.767%.
On to `O=C1c2cccc3cccc(c23)C(=O)N1c1cccc(O)c1`, for which the activation is 3.04%.
`COc1cc2[nH]c(=O)n(Cc3ccc(C(=O)NC4CCN(Cc5ccccc5)CC4)cc3)c(=O)c2cc1OC`: the activation is 0.608%.
On to `Cc1ccc(-c2cc(C(=O)N/N=C/C=C/c3ccccc3)n[nH]2)o1`, for which the activation was 2.21%.
As for `COc1ccccc1NC(=O)C1=C(C)Nc2nnnn2C1c1cccc(Br)c1` (stereo not drawn), the activation is 5.03%.
The same measure for `Nc1nonc1-n1nnc(C(=O)N/N=C/c2ccc(Cl)cc2)c1-c1ccc2c(c1)OCO2`: 1.91%; for `COC(=O)c1ccc(C23CC4(C2)[C@H](CN(Cc2cccnc2)[C@@H]4c2ccccc2)C3c2ccc(Cl)nc2)cc1` (stereo partly drawn): -13.4%; for `COc1ccc(C(=O)Nc2c(N)nc(SCC(=O)Nc3ccc(C(C)=O)cc3)[nH]c2=O)cc1`: 5.95%.
Next, `COc1ccc(NC(=O)CCC(=O)Nc2nnc(C3CCCCC3)s2)cc1`: 3.71%; `COc1ccc(C(=O)n2nc(-c3ccc(Cl)cc3)nc2N)cc1OC`: 0.58%.
Next, `N#Cc1c(N)nc2c3c(sc(=N)c2c1N)NC(=O)CC3c1ccccc1Cl` (stereo not drawn): 3.21%.
On to `Cc1ccc(NC(=O)COc2ccc(/C=N\NC(=O)c3cccnc3)cc2)cc1C`, for which the activation is 5.95%.
The same measure for `CCOc1ccccc1NC(=O)Cn1nnc(C(=O)NCc2cccs2)c1N`: 2.5%; for `CCOc1ccc2nc(N(CCN(C)C)C(=O)c3ccc4ccccc4c3)sc2c1`: -2.94%; for `COc1ccccc1CNC(=O)Cn1c(=O)oc2cc(Cl)ccc21`: 5.98%.
Take `O=C(Cc1ccc(-n2c(=O)c3sccc3n(Cc3ccc(F)cc3)c2=O)cc1)NCc1ccco1`: the activation was 7.21%.
The same measure for `COc1ccc(/C=C/C(=O)Nc2ccc(C34CC5CC(CC(O)(C5)C3)C4)cc2)cc1OC`: 5.41%; for `COc1ccc(Nc2nc(NCc3ccco3)nc(N/N=C/c3ccccc3Cl)n2)cc1`: 2.55%.
For the compound `Cc1ccc(-c2cc(C(=O)NCc3cn(C)nc3C)c3cc(Br)ccc3n2)cc1`, the activation is -0.3%.
Next, `Cc1cccc(C(=O)Nc2ccccc2-c2nnn(CC(=O)Nc3ccc4c(c3)OCCO4)n2)c1`: -0.9%; `COC(=O)c1scc(C)c1NC(=O)CSc1ccc(Cl)cc1`: 4.2%; `CC[C@@H](C)[C@@H]1CN([C@@H](C)CN2CCC[C@H]2CN2C(N)=NC[C@H]2C(C)C)C(=N)N1CCc1ccc(Cl)c(Cl)c1`: -6.51%.
The same measure for `Cc1ccccc1NC(=O)c1ccc(COc2ccc3c(C)cc(=O)oc3c2)cc1`: 1.47%; for `Cc1nnc(NC(=O)Nc2ccc(Cl)c(Cl)c2)s1`: 0.165%; for `NC(=O)NC(=O)CSc1nc2cc([N+](=O)[O-])ccc2n1-c1cccc(C(F)(F)F)c1`: 3.51%.
Next, `O=C(Cn1cnc2c(nnn2Cc2ccc(F)cc2)c1=O)NCc1ccc2c(c1)OCO2`: 3.1%.
For `O=C(Nc1ccccc1)c1ccc(NC(=O)c2cccs2)cc1`, the activation is 6.7%.
The same measure for `COC(=O)c1nc2n(n1)C(c1ccc([N+](=O)[O-])cc1)C(C(=O)Nc1ccc(Cl)cc1)=C(C)N2` (stereo not drawn): 2.9%.
The same measure for `COc1ccc(/C=C/C(=O)Nc2c(C)nn(C)c2C)cc1COc1ccc(Br)cc1`: 5.31%.
The same measure for `CCCOc1ccc(C(=O)C(CCC(CNCC)C(=O)c2ccc(OCCC)cc2)CNCC)cc1` (stereo not drawn): 4.31%; for `COc1ccc(CC(=O)Nc2ccc(C(=O)NC(C)(C)C)cc2)cc1`: -6.76%.
Consider `CC(=O)Nc1ccc(S(=O)(=O)NCC(=O)OCc2cc(=O)oc3ccc4ccccc4c23)cc1`, for which the activation was -1.24%.
The same measure for `O=C(CN1C(=O)c2cccc3cccc1c23)Nc1ccccc1`: 5.42%.
For `O=C(COc1coc(CN2CCN(c3ccccc3F)CC2)cc1=O)N1CCc2ccccc21`, the activation is -0.869%.
Next, `CCOc1ccc(-n2c(SCC(=O)Nc3ccc(OC)cc3)nc3sc4c(c3c2=O)CCN(C)C4)cc1`: -0.551%.
The same measure for `C#CCOCCOCCOCCNc1nc(N2CCN(C(=O)C(Cc3ccc(O)cc3)n3cc(C(N)CC(C)C)nn3)CC2)nc(N2CCN(C(=O)C(Cc3ccc(O)cc3)n3cc(C(N)C(C)CC)nn3)CC2)n1` (stereo not drawn): 2.47%.
